About 83,000 compounds went through this panel and 20% of them were active in at least one assay; those are over-represented in the sample as a whole.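 A percent growth of 40 corresponds to 60% growth inhibition; 0 means no net growth; -100 means all cells died. Active threshold: below 10.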 Active and inactive are the calls of the source.
Assays:
Test in all cases: NCI-60 one-dose screen, 48 h (100 = growth as untreated, 0 = no growth, -100 = all killed)
Conditions in all cases: 10 µM unless noted
[1] = system: SK-MEL-2 melanoma
[2] = system: EKVX NSCLC
[3] = system: SN12C renal
[4] = system: UO-31 renal
[5] = system: TK-10 renal
[6] = system: ACHN renal
[7] = system: CAKI-1 renal
[8] = system: A498 renal
[9] = system: CCRF-CEM leukemia
[10] = system: MOLT-4 leukemia
[11] = system: SR leukemia
[12] = system: OVCAR-8 ovarian
[13] = system: OVCAR-4 ovarian
[14] = system: SK-OV-3 ovarian
[15] = system: IGROV1 ovarian
[16] = system: OVCAR-3 ovarian
[17] = system: HS 578T breast
[18] = system: NCI/ADR-RES ovarian
[19] = system: OVCAR-5 ovarian
[20] = system: RPMI-8226 leukemia

Measured: growth

Cc1ccc2c(n1)C(=O)C(Cl)=C(Nc1ccccc1C(C)C)C2=O
active: [16] -3.79%
inactive: [1] 64% | [2] 95.8% | [3] 23.7% | [4] 57% | [5] 165% | [6] 49.2% | [7] 35% | [8] 99.7% | [9] 35.7% | [10] 31.9% | [11] 33.4% | [12] 67.5% | [13] 28.4% | [14] 79.7% | [15] 63.9% | [17] 100%

COc1cccc2c(=O)c3c(sc12)c(NCCCN)nc1ccccc13
active: [10] 8.43% | [11] -7.22%
inactive: [1] 103% | [2] 63.6% | [3] 48.4% | [4] 27.7% | [5] 65.6% | [6] 29.4% | [7] 27.5% | [8] 25.2% | [9] 14.7% | [12] 34.8% | [13] 21.8% | [14] 64.7% | [15] 39.3% | [16] 39.1% | [17] 60% | [18] 46%

CC(C)OC(=O)Nc1ccc(-c2nc(-c3cccc(OCCN4CCOCC4)c3)c(-c3ccnc(Br)c3)[nH]2)cc1
inactive: [1] 32.5% | [2] 50.3% | [3] 57.6% | [5] 68.1% | [6] 28.4% | [7] 35.5% | [9] 16.8% | [12] 38.9% | [13] 54% | [14] 12.2% | [15] 45.7% | [16] 45.1% | [18] 57.1%
active: [4] -15.9% | [8] -9.64% | [10] 0.706% | [11] -14.6% | [17] -33%

O=c1c2cc(F)ccc2sc2c(NCCCNCCO)nc3ccc(F)cc3c12
inactive: [1] 97.3% | [2] 75.4% | [3] 66.1% | [4] 31.1% | [5] 67.5% | [6] 46.9% | [7] 27.1% | [8] 26.9% | [9] 15.1% | [10] 18.8% | [19] 73.7% | [13] 41.5% | [14] 80.4% | [15] 43.6% | [16] 30.4% | [17] 61% | [18] 66.5%
active: [11] -25.8%

CCOC(=O)C1=C(N)Oc2c(sc3c(CC)cccc23)C1c1ccc(F)cc1 (configuration not stated)
active: [7] 4.96% | [8] -3.69% | [16] -6.19%
inactive: [1] 52.1% | [2] 64.1% | [3] 49.1% | [4] 36.2% | [5] 99.1% | [6] 34.1% | [9] 27.6% | [10] 64.2% | [11] 27.2% | [12] 45.2% | [13] 58.7% | [14] 50.6% | [15] 29.3% | [17] 23.9% | [18] 32.2%

CCCCCCn1c(-c2ccc(C(=O)O/N=C(\N)c3ccc4ccccc4c3)cc2)nc(-c2ccccc2)c1-c1ccccc1
active: [4] -85.4% | [6] 0.0407% | [11] -37.7% | [15] -48.3% | [18] 3.92%
inactive: [1] 88.6% | [2] 18% | [3] 45.6% | [5] 47.4% | [7] 33.9% | [8] 51.4% | [9] 18.5% | [10] 41.2% | [12] 64.6% | [13] 56.8% | [14] 91% | [16] 74.8% | [17] 46.8%

O=c1c2cc(C(F)(F)F)ccc2sc2c(NCCCNCCO)nc3ccccc3c12
inactive: [1] 84.7% | [2] 67.3% | [3] 36.1% | [4] 23.2% | [8] 21.8% | [19] 64.8% | [14] 74.9%
active: [5] -0.0148% | [6] 2.14% | [7] -67.2% | [9] -12.5% | [10] -50.1% | [11] -39.4% | [12] -3.45% | [13] -41.6% | [17] -9.58% | [18] 1.68%

COc1ccc(N2C(=O)C(Oc3ccccc3)C2c2ccc(C)cc2)cc1 (configuration not stated)
inactive: [1] 106% | [2] 88.8% | [3] 104% | [4] 91.9% | [5] 126% | [6] 95.7% | [7] 93% | [8] 77.9% | [9] 101% | [10] 101% | [20] 106% | [12] 91.8% | [19] 100% | [13] 93.4% | [14] 106% | [15] 102% | [16] 112% | [17] 94%

N#Cc1c(Nc2cccc(Cl)c2)sc(C(=O)c2cc3cc(Cl)ccc3o2)c1N
active: [15] -8.05%
inactive: [1] 71.4% | [2] 158% | [3] 81.3% | [4] 81% | [5] 127% | [6] 112% | [7] 151% | [8] 128% | [9] 52.8% | [10] 66.6% | [20] 56.8% | [12] 67.4% | [19] 86.4% | [13] 92.5% | [14] 97.9% | [16] 111% | [17] 105%

C/C(=C(/c1ccccc1)c1ccc(N2C(=O)c3cccc4c(N5CCN(C)CC5)ccc(c34)C2=O)cc1)c1ccccc1
inactive: [1] 116% | [2] 62.4% | [3] 77.2% | [4] 66.9% | [5] 114% | [6] 89.5% | [7] 86.7% | [8] 86.3% | [9] 58% | [10] 54.3% | [12] 83% | [13] 56.6% | [14] 106% | [15] 69% | [16] 82.7% | [17] 97.9% | [18] 84.9%
active: [11] -9.19%

CCc1cccc2c3c(sc12)C(c1ccc(Cl)cc1)C(C#N)=C(N)O3 (configuration not stated)
active: [7] 3.05% | [9] 5.24% | [16] 2.19% | [17] 4.92%
inactive: [1] 40.2% | [2] 48.2% | [3] 38.3% | [4] 38.2% | [5] 69% | [6] 33.7% | [8] 10.8% | [10] 12.2% | [11] 13.6% | [19] 24.6% | [13] 75.2% | [14] 58.3% | [15] 30.2% | [18] 19.2%

NCCCNc1nc2ccccc2c2c(=O)c3cc(OC(F)(F)F)ccc3sc12
inactive: [1] 89.3% | [2] 67.9% | [3] 41.3% | [4] 33.8% | [5] 64.7% | [8] 21.4% | [14] 89.9% | [15] 35.4%
active: [6] -22.8% | [7] -72.7% | [9] -2.58% | [10] -39.5% | [11] -31.1% | [12] -0.0816% | [13] -58.3% | [16] -73.3% | [17] 1.28% | [18] -29%

CC1Cc2c(ncn3c(-c4ccc(F)cc4)nnc23)N(C)c2ccccc21 (configuration not stated)
active: [13] -66.2%
inactive: [1] 99.6% | [2] 32.8% | [3] 19.8% | [4] 27.6% | [5] 21.8% | [6] 44% | [7] 55.5% | [8] 28.3% | [9] 49.3% | [10] 82.1% | [11] 25% | [12] 57.1% | [19] 78% | [14] 76.3% | [17] 26.1%

O=C(Nc1ccc(I)cc1F)c1cc(I)ccc1O
active: [1] -19.3% | [2] 6.21% | [3] -10.4% | [4] -9.71% | [6] -5.98% | [7] 3.29% | [8] -49.1% | [10] -10% | [11] 3.39% | [16] 4.35% | [17] 3.07% | [18] 5.58%
inactive: [5] 14.7% | [9] 15.3% | [19] 21.6% | [13] 22.3% | [14] 13.9% | [15] 18.4%

c1cc2nc(-c3cn[nH]c3)c3c(c2cc1-c1cn[nH]c1)C1CCC3C1 (configuration not stated)
inactive: [1] 92.4% | [2] 46.3% | [3] 66% | [4] 40.3% | [5] 97.4% | [6] 44.9% | [7] 28.3% | [9] 69% | [10] 63% | [20] 50.6% | [12] 59.3% | [19] 67.8% | [13] 83.9% | [14] 60.2% | [15] 48.6% | [16] 75.5% | [17] 23.2%
active: [8] -6.11%

CCOC(=O)Nc1ccc(-c2nc(-c3cccc(OCCN4CCOCC4)c3)c(-c3ccnc(Br)c3)[nH]2)cc1
inactive: [1] 40.2% | [2] 61.1% | [3] 59.9% | [4] 21.5% | [5] 87.4% | [6] 43.9% | [7] 51.3% | [8] 49.9% | [9] 26.4% | [12] 43.8% | [13] 52.7% | [14] 80.8% | [15] 63.6% | [16] 48.6% | [18] 60.7%
active: [10] 7.57% | [11] -12.9% | [17] -16.4%

BrCCCc1n(Cc2ccc3ccccc3c2)c2ccccc2[n+]1Cc1ccc2ccccc2c1
active: [1] -50.8% | [2] -10.7% | [3] -92.8% | [5] -85.7% | [6] 5.29% | [7] -90.7% | [8] -32.5% | [9] -41.6% | [10] -35.9% | [20] -58.8% | [12] -69.2% | [19] -4.99% | [13] -24.7% | [14] -38.2% | [15] -71.9% | [16] -71.5% | [17] -48.2%
inactive: [4] 52.8%

Source: PubChem BioAssay (NCI)
